Screening results: PubChem, National Center for Advancing Translational Sciences (NCATS)
The list is not random: actives were taken first. Their share in the collection is about 19%.
HepG2 viability: kills HepG2 cells in TGF-b inhibitor counter-screen; Potency, µM (highest dose often 46.1 µM), inactives show top-dose activity change, negative = cytotoxicity, actives largely listed as cytotoxic; actives 0.76% (n = 410,000); AID 588856; HepG2 CAGA-GFP viability, ATP luminescence, 18 h; also: potency is read from the fitted curve at half-maximal effect
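CellTiter-Glo luminescence gave cytotoxicity after 18 hours at 37 degrees C. The cells were HepG2 CAGA-GFP in 1% FBS DMEM, stimulated with 500 pg/mL TGF-beta after compound addition. %Activity was normalised to no-cell wells (complete cell-killing) and DMSO (no toxicity), and curves were fitted and classified.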
TGFb inhibitor: inhibitors of TGF-b signaling. Potency, µM (doses to about 46.1 µM), inactives show at the highest dose activity, negative = inhibition, usual class: inhibitors. HepG2 CAGA-GFP TGF-b/SMAD3 reporter, GFP fluorescence, 18 h; TGF-beta stimulated, 500 pg/mL final. AID 588855. actives 1.2% (n = 410,000); also: potency is read from the fitted curve at half-maximal effect; % is scaled to controls: 0 for no effect and ±100 for the full control effect; nearly all actives have a fitted effect of over 65% in size
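First, reporter cells (HEPG2 CAGA-GFP) rested 2 h at 37 degrees C. Next, compounds were pinned in and TGF-beta added to 500 pg/mL final. After 18 h, GFP was imaged per cell and summed per well.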
TDP1 cell CPT: DT40-hTDP1 cell growth loss with CPT; actives 12% (n = 420,000); Potency, µM (highest dose often 46.2 µM), without a hit: at the highest dose activity change, negative = growth inhibition, usual class: inhibitors; chicken DT40 Tdp1-/-;hTDP1 cells + 20 nM CPT, ATP luminescence, 48 h; also: potency is read from the fitted curve at half-maximal effect; % is scaled to controls: 0 for no effect and ±100 for the full control effect; nearly all actives have a fitted effect of over 55% in size
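Chicken DT40 Tdp1-/- cells complemented with human TDP1, 400 cells/well, exposed to compounds plus 20 nM camptothecin for at least 48 h at 37 C; viability read as ATP content by CellTiter-Glo luminescence.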
TDP1 cell noCPT: qHTS for Inhibitors of human tyrosyl-DNA phosphodiesterase 1 (TDP1): qHTS in cells in absence of CPT; DT40 Tdp1-/- hTDP1 cells, no CPT, ATP luminescence, 48 h; actives 15% (n = 420,000); AID 686978, 2013; Potency, µM (highest dose often 46.2 µM), inactives show top-dose activity change, negative = growth inhibition, actives largely listed as inhibitors; also: potency is read from the fitted curve at half-maximal effect; % is scaled to controls: 0 for no effect and ±100 for the full control effect; nearly all actives have a fitted effect of over 55% in size
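Luminescent ATP content (CellTiter-Glo) served as the growth readout. Knockout chicken DT40 cells expressing human TDP1 were exposed to compounds without camptothecin for a minimum 48 hr at 37 °C.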
IL-1B inflam inh: blocks inflammasome-driven IL-1 beta release | activity change, % at 57.5 µM | actives 4.7% (n = 360,000) | AID 743279 | THP-1 LPS/ATP IL-1B secretion, AlphaLISA, 16 h; hits give low values; in the data active = activity change below about -50%; inconclusive = mostly about -30% to -49%; also: % is scaled to controls: 0 for no effect and ±100 for the full control effect
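THP-1 cells pretreated 1 hr with compounds (up to 57.5 uM final), then stimulated with LPS (250 ng/mL final) plus ATP (1.25 mM final); secreted IL-1B measured by AlphaLISA after 16 hr, decreased signal indicating inhibition.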
ASM inhibitor: inhibitors of human secretory acid sphingomyelinase. Potency, µM (highest dose often 57.5 µM), inactives show at the highest dose activity change, negative = inhibition, actives largely listed as inhibitors. P17405. actives 0.006% (n = 340,000). AID 504937. placental ASM, HMU-PC fluorogenic substrate, 60 min; also: potency is read from the fitted curve at half-maximal effect
Target sequence (P17405 47-631 limits assumed): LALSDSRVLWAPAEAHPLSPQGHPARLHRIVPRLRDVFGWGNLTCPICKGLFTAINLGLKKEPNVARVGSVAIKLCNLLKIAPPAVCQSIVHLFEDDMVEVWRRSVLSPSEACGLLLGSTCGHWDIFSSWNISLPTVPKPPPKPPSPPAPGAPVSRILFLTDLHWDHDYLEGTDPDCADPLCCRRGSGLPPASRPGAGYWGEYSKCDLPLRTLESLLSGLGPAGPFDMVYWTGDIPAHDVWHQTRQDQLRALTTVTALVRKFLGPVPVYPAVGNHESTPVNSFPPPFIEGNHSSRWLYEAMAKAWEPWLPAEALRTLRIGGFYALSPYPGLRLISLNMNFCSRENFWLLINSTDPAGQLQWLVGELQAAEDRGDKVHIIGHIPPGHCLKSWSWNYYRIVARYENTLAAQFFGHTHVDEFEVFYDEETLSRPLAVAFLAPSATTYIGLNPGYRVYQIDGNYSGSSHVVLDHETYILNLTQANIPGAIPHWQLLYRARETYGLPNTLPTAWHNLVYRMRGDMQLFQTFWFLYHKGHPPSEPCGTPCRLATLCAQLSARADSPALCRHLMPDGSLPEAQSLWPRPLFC
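Human placenta-derived ASM enzyme was preincubated with compound for 10 minutes at room temperature, then given fluorogenic substrate HMU-PC0 (9 uM final) for 60 minutes at 37 °C; a pH 10 stop preceded fluorescence reading at Ex 386/Em 447 nm.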
* marks the source's active call; other numbers are inactive results; ? = inconclusive; nt = not tested or not shown; ! = not confirmed by another sample; [ ] = remark or other dose. Unless noted, calls follow the shape of the dose curve; as a rule, active = well fitted curve in the direction sought with a large enough effect; inconclusive = small, poorly fitted or top-dose-only effect, or another doubt; inactive = no such curve, though single readings can be large; an effect the other way counts as inactive or inconclusive.

SMILES | HepG2 viability | TGFb inhibitor | TDP1 cell CPT | TDP1 cell noCPT | IL-1B inflam inh | ASM inhibitor
CN(CC(=O)Nc1cccc(F)c1)C(=O)c1ccc2c(c1)CC(c1ccccc1)OC2=O (configuration not stated) | -10% | 12% | 8.2µM* | 5.2µM* | -13 | -8%
COC(=O)CSc1ccccc1C(=O)OC | -1% | 19% | 0% | -9% | 0 | 168%
Cc1cccc(Cn2c(SCc3ccc(C(=O)NC4CCCCC4)cc3)nc3ccncc32)c1 | -35% | -9% | -9% | -19% | nt | nt
CC(=O)Nc1sc(N/N=C/c2ccccc2)nc1-c1ccc(C)cc1 | -10% | -1% | ? | ? | -90* | -4%
COc1ccccc1OCCC(=O)NCc1ccc2c(c1)OCO2 | -3% | -17% | ? | ? | 40 | 3%
Cc1ccc(C2(C)NC(=O)N(CC(=O)N(Cc3ccccc3)C(C)(C)C)C2=O)cc1 (configuration not stated) | 3% | -1% | ? | ? | ? | 3%
Cc1noc(C)c1COC(=O)c1cc(S(=O)(=O)N2CCOCC2)ccc1F | -7% | 4% | -9% | -27% | -5 | -1%
CCC(C)c1ccc(NC(=S)NC(C)C2CCCO2)cc1 (configuration not stated) | -5% | -29% | -18% | 26µM* | 16 | 2%
COc1cc(/C=C/c2cc[n+](C)cc2)ccc1OCC(=O)Nc1ccc(Cl)c(Cl)c1 | -6% | ? | ? | ? | -89* | 76%
CCOC(=O)N1CCN(C(=O)c2ccc3c(c2)NC(=O)/C(=C\c2ccc(OC)c(OC)c2)S3)CC1 | -35% | ? | ? | 16µM* | 7 | -2%
CC(C)CC1Nc2ccc(C(=O)NCCCN3CCOCC3)cc2NC1=O (configuration not stated) | -1% | 2% | 26µM* | 16µM* | 1 | 44%
COc1ccccc1OC(C)C(=O)Nc1cccc(-c2nc3ccccc3s2)c1 (configuration not stated) | -8% | -9% | 21µM* | 12µM* | nt | nt
COc1cccc(NC(=O)CSc2nc3ccccc3c(=O)n2Cc2cccs2)c1 | 6% | ? | 21µM* | ? | 0 | -2%
COc1ccccc1NC(=O)NC1CC(=O)N(c2ccc3c(c2)OCCO3)C1 (configuration not stated) | -24% | -10% | -5% | ? | -3 | 2%
O=C(NCC1CCCN1S(=O)(=O)c1cccs1)c1cccc([N+](=O)[O-])c1 (configuration not stated) | 3% | 0% | ? | -28% | -13 | -1%
O=C(CNC(=O)c1ccccc1)NC1(C(=O)NC2CCCCC2)CCCCC1 | -12% | -16% | -1% | 0% | 9 | -1%
CN(C)c1nc(NCc2ccccc2)nc(SCC(=O)Nc2ccc(Cl)c(Cl)c2)n1 | -28% | ? | 21µM* | ? | 0 | -23%
CCN(CC)c1ccc2cc(C(=O)Nc3ccccn3)c(=O)oc2c1 | -37% | 0% | 4.5µM*! | ? | -9 | 259%
CCn1c(O)c(/C=C2\C=NN=C2c2ccccc2)sc1=S | -29% | -17% | -5% | ? | ? | -15%
CC(=O)c1c(C)[nH]c(C(=O)OCCCCN2C(=O)c3ccccc3C2=O)c1C | -20% | -3% | 8.2µM* | 4.1µM* | 17 | -11%
Cc1cccc(Nc2nc(-c3ccc4c(c3)OCCO4)cs2)c1 | -13% | 17% | -18% | -17% | 4 | 7%
CCN1/C(=C/c2cc[n+](C)cc2)C=Cc2cc(C)ccc21 | -15% | ? | 0.23µM* | 0.18µM* | -63* | -23%
Cc1ccc(CCNC(=O)c2ccc3[nH]c(C)c(C)c3c2)cc1 | -25% | ? | ? | -22% | nt | nt
Cc1cc(C)c(C(=O)Cn2nc(C)c([N+](=O)[O-])c2C)cc1C | -19% | -1% | -27% | ? | -12 | -9%
CCOc1ccc(S(=O)(=O)Nc2cccc(C(=O)NCC(C)(C)N3CCOCC3)c2)cc1 | -7% | 0% | -30% | ? | 39 | 1%
SMILES | HepG2 viability | TGFb inhibitor | TDP1 cell CPT | TDP1 cell noCPT | IL-1B inflam inh | ASM inhibitor
COc1cccc(NC(=O)C2(C)CCN2Cc2ccc(OC)c3ccccc23)c1 (configuration not stated) | -4% | -28% | ? | -75% | -17 | nt
Cc1c(Cl)cccc1N(CC(=O)NC(C)c1ccccc1)S(C)(=O)=O (configuration not stated) | -11% | 8% | 14% | -16% | -8 | 0%
CCc1ccc(/C=N/Nc2ncnc3nc[nH]c23)cc1 | -60% | -32% | ? | ? | 76 | -7%
CC(=O)OCC(=O)N1N=C(c2ccc3ccccc3c2)CC1c1ccccc1 (configuration not stated) | -11% | 4% | 19% | -10% | -21 | 2%
O=C(C1CCN(S(=O)(=O)N2CCOCC2)CC1)N1CCN(c2ccc(F)cc2)CC1 | -9% | -4% | 8.2µM* | 10µM* | 9 | 4%
CCCCn1c(SCC(=O)c2ccc3c(c2)OCCO3)nnc1-c1ccoc1C | -22% | 13% | ? | ? | -96* | 1%
Cc1cc(C(=O)N2CCCC(N3CCN(c4cccc(C(F)(F)F)c4)CC3)C2)no1 (configuration not stated) | 19% | -11% | ? | 16µM* | -8 | -3%
COc1ccc(C(=O)CSC2=NS(=O)(=O)c3cc(Cl)ccc3N2)cc1 | -2% | -1% | ? | -29% | -7 | 0%
O=C(O)/C=C/c1cn(-c2ccccc2)nc1-c1ccc2c(c1)OCCO2 | -4% | 2% | -13% | ? | 26 | 8%
CC(=O)N1CCN(S(=O)(=O)c2cccc(C(=O)Nc3ccc(F)c(F)c3)c2)CC1 | -3% | -10% | ? | ? | 30 | -6%
N#C/C(=C\c1c(Oc2ccc(F)cc2)nc2ccccn2c1=O)c1nc2ccccc2s1 | 11% | -6% | ? | 12µM* | nt | nt
COc1cccc(Cn2c3ccc(NC(=O)CCc4ccc(F)cc4)cc3c(=O)n2C)c1 | 7% | ? | 4.6µM* | 3.7µM* | 43 | nt
Cc1nc2nncn2c(NCc2ccc(Cl)cc2)c1C | -20% | -16% | 2.6µM* | 0.82µM* | nt | nt
COc1ccc(Br)cc1Cn1nnc(C(=O)Nc2cccc(SC)c2)c1N | -17% | -3% | 16µM* | 23µM* | nt | nt
Nc1nonc1-n1nnc(C(=O)N/N=C/c2ccc(OCc3ccccc3F)cc2)c1CNc1ccccc1 | -2% | -2% | -15% | 0% | 21 | 0%
